From PubChem BioAssay (Tox21) come the findings set out here.

Values joined by “and” are separate entries in the source; they are usually repeats but may differ in a detail not shown here. Equal entries are not always repeated. Inconclusive results are not listed. A number with no mark means an inactive call. Active and inactive are the calls of the source. The call rests on the fitted dose curve.
On the % scale 0 is the no-effect control and ±100 the full control effect; potency means the concentration at half of the fitted maximal effect.

A short description of the test: qHTS assay to identify small molecule agonists of the progesterone receptor (PR) signaling pathway - cell viability counter screen (AID 1346799). Further: nearly all actives have a fitted effect of over 45% in size. The note with it: PR-UAS-bla HEK293T viability, CellTiter-Glo luminescence, 16 h; series mostly up to 92.4 µM; activity change, negative = cytotoxicity: at the top concentration. The text has this:
National Center for Advancing Translational Sciences [NCATS]
NIH Chemical Genomics Center [NCGC]
U.S. Environmental Protection Agency [EPA]
National Institutes of Environmental Health Sciences [NIEHS]
National Toxicology Program [NTP]
U.S. Food and Drug Administration [FDA]
Progesterone receptor (PR), a nuclear hormone receptor, plays an important role in development, metabolic homeostasis and reproduction. It is activated by the steroid hormone progesterone. Endocrine disrupting chemicals (EDCs) and their interactions with steroid hormone receptors like PR causes disruption of normal endocrine function. To identify the compounds that stimulate PR signaling, a PR-UAS-bla GripTite cell line i.e. PR-UAS-bla HEK293T (Invitrogen, Carlsbad, CA, USA) containing a beta-lactamase reporter gene under the control of an UAS response element was used to screen Tox21 10K compound library. The cytotoxicity of the Tox21 compound library against the PR-bla cell line was tested in parallel by measuring the cell viability using CellTiter-Glo assay in the same wells.
Tox21 Assay Protocol Summary:
PR-UAS-bla HEK293T cells were dispensed at 3,000 cells/5 uL of assay medium containing 2% charcoal stripped FBS per well into black wall/clear-bottom 1536-well plates using a Multidrop Combi (ThermoFisher Scientific, Waltham, MA) dispenser. After the assay plates were incubated at a 37C and 5% CO2 for 6 hr, 23 nL of compounds dissolved in DMSO, positive controls or DMSO only was transferred to the assay plate by a Pintool station (Kalypsys, San Diego, CA). The plates were incubated at 37C and 5% CO2 for 16 hr. Then 1 uL of LiveBLAzer B/G FRET substrate was added using a Flying Reagent Dispenser (FRD, Aurora Discovery, San Diego, CA), the plates were incubated at room temperature for 2 hours, and fluorescence intensity was measured by an Envision plate reader (PerkinElmer, Shelton, CT). For cell viability readout that measures cytotoxicity, 4 uL/well of CellTiter-Glo reagent was added into the assay plates using a FRD. After 30 min incubation at room temperature, the luminescence intensity in the plates was measured using a ViewLux (PerkinElmer) plate reader.
A general note: qHTS replaces the single test concentration by a dilution series.
As to `COc1ccc2c(c1OC)C(=O)O[C@@H]2[C@H]1c2cc3c(cc2CCN1C)OCO3`, the “activity change, negative = cytotoxicity” value was -8.89%.

On to `CC(=O)C(Cl)C(=O)N(C)C` (stereo not given), for which the “activity change, negative = cytotoxicity” value is -8.11%.

Turning to `CC1CN1` (stereo not given), the “activity change, negative = cytotoxicity” value was 3.69%.

Turning to `CN`, the “activity change, negative = cytotoxicity” value was -0.297%.

As for `C#CCO`, the “activity change, negative = cytotoxicity” value is -4.54%.

For `[O]=[Cr](=[O])([OH])[O][Cr](=[O])(=[O])[OH]`, the “activity change, negative = cytotoxicity” value was 0%.

For `CSC(C)(C)/C=N/O`, the “activity change, negative = cytotoxicity” value was 11.4%.

For the compound `Cc1ccccc1OP(=O)(Oc1ccccc1C)Oc1ccccc1C`, the “activity change, negative = cytotoxicity” value was 3.48%.

Regarding `Nc1ccccc1-c1ccccc1`, the Potency was 30.5 µM (active).

Consider `N#Cc1c2ccccc2cc2ccccc12`, for which the “activity change, negative = cytotoxicity” value is 0.0569%.

As to `[C-]1=CC=CC1.[Cl][Zr+2][Cl].c1cc[cH-]c1`, the “activity change, negative = cytotoxicity” value is -1.23%.

`BrCC(Br)(Br)Br`: the “activity change, negative = cytotoxicity” value was -1.33%.

Consider `BrCCCBr`, for which the “activity change, negative = cytotoxicity” value was 16.2%.

Turning to `c1csc(-c2ccc(-c3cccs3)s2)c1`, the “activity change, negative = cytotoxicity” value is 17.2%.

Take `S=C=Nc1ccccc1`: the “activity change, negative = cytotoxicity” value is -8.28%.

For the compound `CCC(C)Nc1c([N+](=O)[O-])cc(C(C)(C)C)cc1[N+](=O)[O-]` (stereo not given), the “activity change, negative = cytotoxicity” value is 4.09%.

With `N#Cc1ccc(N(CC(N)=O)CC(F)(F)F)cc1C(F)(F)F`, the “activity change, negative = cytotoxicity” value is 15.9%.

Turning to `CC(Cc1ccc2c(c1)OCO2)NO` (stereo not given), the “activity change, negative = cytotoxicity” value is -5.39%.

Take `CCC[CH2][Sn]([CH2]CCC)([O]C(C)=O)[O]C(C)=O`: the Potency is 0.978 µM (active).

Consider `CC(=O)[O-].CC(=O)[O-].CC(=O)[O-].[Sb+3]`, for which the activity change, negative = cytotoxicity was 7.1% [at 3.27 µM].

Regarding `NC1CCC(CC2CCC(N)CC2)CC1` (stereo not given), the Potency was 26.8 µM (active).

Turning to `O=[N+]([O-])c1ccccc1-c1ccccc1`, the “activity change, negative = cytotoxicity” value is 14%.

Regarding `CC(=O)O.CC(=O)O.CC(=O)O.CC(=O)O.CC(=O)O.CC(=O)O.CC(=O)O.O.O.[Cr].[Cr].[Cr]`, the “activity change, negative = cytotoxicity” value is 18.8%.

Regarding `CCC1(CC)C(=O)N=C(O)NC1=O`, the “activity change, negative = cytotoxicity” value is -11.9%.

`N#Cc1sc2c(=O)c3ccccc3c(=O)c=2sc1C#N`: the Potency was 30.6 µM (active).

For `CCCCCON=O`, the “activity change, negative = cytotoxicity” value was 2.37%.

In the case of `CNC(C)(C)Cc1ccccc1`, the “activity change, negative = cytotoxicity” value is -18.5% [at 42.5 µM].

`Nc1ccc(Cl)cc1C(=O)c1ccccc1F`: the “activity change, negative = cytotoxicity” value was 0.934% [at 42.5 µM].

With `CSC(=O)c1c(C(F)F)nc(C(F)(F)F)c(C(=O)SC)c1CC(C)C`, the “activity change, negative = cytotoxicity” value is 9.86%.

`CC(Cc1ccc(OCC(=O)O)cc1)NCC(O)c1csc(C(F)(F)F)n1` (stereo not given): the “activity change, negative = cytotoxicity” value is -6.87%.

As to `CCCCC(CC)COC(=O)OOC(C)(C)C` (stereo not given), the “activity change, negative = cytotoxicity” value was 10.9%.

`CC(C)(C)c1ccc(OP(=O)(Oc2ccccc2)Oc2ccccc2)cc1`: the “activity change, negative = cytotoxicity” value was 0%.

With `CC(=O)[O][Pb]([c]1ccccc1)([c]1ccccc1)[c]1ccccc1`, the Potency is 4.33 µM (active).

Take `COC(=O)C(C)N(C(=O)c1ccco1)c1c(C)cccc1C` (stereo not given): the “activity change, negative = cytotoxicity” value is 4.83%.

For `CCn1cc[n+](C)c1` (tested in a mixture with another compound), the “activity change, negative = cytotoxicity” value is -4.15%.

Regarding `[Cl-].[Cl-].[Sn+2]`, the “activity change, negative = cytotoxicity” value is 5.37%.

For `CN(C)C(=S)SSC(=S)N(C)C`, the Potency was 344 nM (active) and 298 nM (active).

With `Nc1nc(N)nc(Cl)n1`, the “activity change, negative = cytotoxicity” value is -26.5%.

Consider `O=C(N[C@H]1N=C(c2ccccc2F)c2cccc3c2N(CC3)C1=O)c1cc2ccccc2[nH]1`, for which the “activity change, negative = cytotoxicity” value was 7.62% [at 42.5 µM].

`C[N+]1(C)[C@@H]2CC[C@H]1CC(OC(=O)C(CO)c1ccccc1)C2` (stereo not given in full): the “activity change, negative = cytotoxicity” value was -3.65% [at 42.5 µM].
